Experimental data: PubChem BioAssay AID485314 (National Center for Advancing Translational Sciences (NCATS), 2010)
About 4,500 (1.3%) of roughly 340,000 compounds were called active. Another 5% or so got no clear call; they are omitted. The call rests on the fitted dose curve; in most records, active means well fitted inhibition curve with a large enough effect; inconclusive means small, poorly fitted or top-dose-only effect, or another doubt; inactive means no such curve, though single readings can be large or run the other way. Many of the other results were omitted from the sample, so actives are more common in it than they were.

Target: DNA polymerase beta (Homo sapiens) (UniProt P06746)
Experiment: qHTS Assay for Inhibitors of DNA Polymerase Beta
Conditions: Pol beta primer extension/strand displacement, fluorescence kinetic; series mostly up to 114 µM; activity change, negative = inhibition: at the top concentration
In short: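 Human Pol beta at 10 nM; strand-displacement substrate 50 nM final. Compound exposure 15 min at room temperature before start, reaction 10 min at room temperature.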
On the % scale 0 is the no-effect control and ±100 the full control effect; potency means the concentration at half of the fitted maximal effect.

Activity change, negative = inhibition, inactive:
Cc1ccc(C(=O)NNc2ncnc3ccccc23)cc1 0.16%
CC1CCN(S(=O)(=O)c2ccc(NC(=O)C3CC(=O)N(c4ccccc4)C3)cc2)CC1 (stereo unspecified) -23.6%
CN1c2ccc(Cl)cc2-c2nc(SCC(=O)Nc3cc(F)ccc3F)ncc2S1(=O)=O 18%
COc1cc(/C=N/NC(=O)CNC(=O)c2ccncc2)ccc1OC(C)=O -0.998%
CCC(C)(C)n1nnnc1C(c1ccc(OC)c(OC)c1)N1CCN(C(=O)c2ccco2)CC1 (stereo unspecified) -7.42%
C/C=C\C=C\C(=O)N1CC2(CC(c3cccc(NC(=O)/C(C)=C\C)c3)=NO2)C[C@H]1C(N)=O (stereo partly specified) 9.09%
COc1cc(OC)c(NC(=O)Cc2ccc(-n3c(C)nc4cccnc43)cc2)cc1Cl 6.51%
CCCCN(CCCNC(=O)c1cc(Nc2ccccc2OC)nc2ccccc12)c1ccccc1 29.1%
CCSc1nnc(NC(=O)c2ccc(C)cc2)s1 -1.08%
CC(=O)Nc1ccc(NC(=O)COc2ccc(-c3ccccc3)cc2)cc1 2.33%
O=C(NCCc1ccc(Cl)cc1)c1ccc2c(c1)N(Cc1ccc(F)cc1)C(=O)CS2 24.1%
CCC(=O)Nc1ccc2nn(-c3ccc(F)cc3)nc2c1 21.1%
COc1ccc(NC(=O)CCCN2C(=O)CCn3nc(-c4cn(C)c5ccccc45)cc32)cc1OC 4.33%
Cc1ccccc1Nc1nn2c(=O)c3ccc(C(=O)NCCc4ccc(Cl)cc4)cc3nc2s1 -0.38%
Cc1nnc(C)n1-c1ccc(C(=O)Nc2cccc(Br)c2)cc1 1.29%
CCOC(=O)c1c(NC(=S)NC(=O)/C=C/c2cccs2)sc(C)c1C 1.96% [at 57.1 µM]
CCCCN(C)S(=O)(=O)c1ccc(C(=O)Nc2sc3c(c2C(N)=O)CC(C)(C)NC3(C)C)cc1 -12.5%
Cc1ccc(-c2nc3ccccn3c2Nc2c(C)cccc2C)o1 26.6%
Cc1n[nH]c(=O)nc1N/N=C/c1cccs1 0.0263%
CCCNC(=S)N1CCCC(c2nc3ccccc3[nH]2)C1 (stereo unspecified) 32.4%
O=C(CSC(=S)N1CCOCC1)c1ccccc1 2.75%
COc1ccc(NC(=O)Cn2nnc(C(=O)NCCc3ccc(OC)c(OC)c3)c2N)cc1 0.0268%
CCOC(=O)c1ccc(-c2ccc(/C=C(\C#N)C(=O)Nc3ccc(OCC)cc3)o2)cc1 78.1%
COc1ccc(N2CCN(S(=O)(=O)c3ccc4c(c3)N(C(C)=O)CCO4)CC2)cc1 -5.9%
COc1cc2ccccc2cc1C(=O)Nc1cccc(-c2nc3ccccc3o2)c1 1.22%
Cc1cccc(C)c1-n1c(C)cc(/C=C2\C(=O)NN(c3ccccc3)C2=O)c1C -1.38%
COc1ccc(N(Cc2cc3ccc(C)cc3[nH]c2=O)S(=O)(=O)c2ccccc2)cc1 6.72%
CC(C)c1ccc(S(=O)(=O)Nc2ccc(O)c(Sc3nc4ccccc4s3)c2)cc1 0.597%
Cc1cccc(NC(=O)CSc2nnc(-c3ccco3)o2)c1 2.85%
CCOC(=O)c1c(C)oc2nc(C)nc(Nc3ccc(CC)cc3)c12 -0.741%
O=C(N/N=C/c1ccc(OC(=O)c2ccccc2Cl)cc1)c1ccc(O)cc1 17.4%
Cc1cc(C)c(/C=C/c2onc(C)c2S(=O)(=O)N2CCC(C(=O)Nc3ccc(Cl)cc3C)CC2)c(C)c1 0.277%
CCOC(=O)C(Cc1ccccc1)NC(=O)CCC(=O)c1ccc(OC)cc1 (stereo unspecified) 4.15%
Cc1nn(CC(=O)N/N=C/c2ccc(F)cc2)c(C)c1[N+](=O)[O-] 30.3%
CCc1ccccc1N1CC(c2nc3ccccc3n2CCCCOc2ccccc2)CC1=O (stereo unspecified) 12%
COc1cccc(NC(=O)C(=O)NCC(c2ccc3c(c2)OCO3)N2CCN(C)CC2)c1 (stereo unspecified) -9.86%
CCN(Cc1ccccc1)S(=O)(=O)c1ccc2c(c1)CCCN2C(C)=O 31.7%
Oc1ccc(-c2nc3ccc(Cl)cn3c2Nc2ccc3c(c2)OCO3)cc1 -2.41%
COc1ccc(-c2nn(-c3ccccc3)cc2/C=C2/SC(=S)N(CCCC(=O)O)C2=O)c(C)c1 5.41%
O=C1CCCC(O)=C1N=Nc1ccc(S(=O)(=O)N2CCOCC2)cc1 -9.17%
CCc1ccc(NC(=O)c2sc3nc4c(cc3c2N)CN(CC)CC4)cc1 -13.7%
C/C(=N\NC(=O)Cc1ccc(Cl)cc1)c1ccccn1 18.3%
CCN(CCCNC(=O)c1cc2c(=O)n(CC)c3ccccc3c2s1)Cc1ccccc1 33.1%
O=C(Nc1nnc(Cc2ccc(Cl)cc2)s1)c1ccncc1 3.6%
C=CCOc1ccc(/C=C2\SC(=S)N(CCC(=O)O)C2=O)cc1 9.93%
CC(C)(C)c1ccc(C(=O)N2CCC(c3nc(-c4ccc(S(=O)(=O)N5CCCC5)cc4)no3)CC2)cc1 4.4%
CC(C)(C)c1ccc(C(=O)NCC(c2ccco2)S(=O)(=O)c2ccc(F)cc2)cc1 (stereo unspecified) -18.4%
CCC(=O)N1c2ccccc2CC1C(=O)N1CCN(c2cccc(OC)c2)CC1 (stereo unspecified) -16%
Cc1ccc(OCC(=O)OCc2cc(=O)n3nc(C4CC4)sc3n2)cc1C 35.9%
COc1ccc(C2=NC(c3ccncc3)=Nc3ccc(Br)cc3N2)cc1 -0.33%
O=C(O)c1ccc(Nc2nc(-c3ccccc3)c3cc(Br)ccc3n2)cc1 29.2%
COc1ccc(-c2c(C)c3ccc(O)c(CN4CCN(C)CC4)c3oc2=O)cc1OC 27.4%
COc1cccc(NC(=O)c2ccc3nc(CCc4ccccc4)oc3c2)c1 -29.7%
O=C(NCc1ccco1)c1nc2ncccn2n1 11.7%
COc1ccc(N2CCN(C(=O)COc3ccc4c(C)cc(=O)oc4c3)CC2)cc1 0.172%
CCOc1ccccc1CNC(=O)c1ccc(-n2c(C)cc3c2CCC(C)C3)cc1 (stereo unspecified) -5.46%
CCc1cccc(C)c1NC(=O)CSc1nnc(-c2ccco2)n1N 0.0582%
O=C(CSC1=NCCS1)Nc1nc(-c2ccccc2)cs1 16.3%
Cc1ccc(S(=O)(=O)c2nc(-c3cccs3)oc2N2CCCCC2)cc1 2.94%
CCc1cccc(OC2OC(CO)C(O)C(O)C2NC(C)=O)c1 (stereo unspecified) -1.07%
O=C(Cc1c(F)cccc1Cl)Nc1ccc(-n2cnnn2)cc1 0.175%
Cc1cccc(-c2nnc(SCC(=O)N3CCCc4ccccc43)o2)c1 19.1%
COc1cc(/C=N/NC(=O)c2cc(C)n(-c3ccc(F)cc3)c2C)cc(OC)c1O -1.21%
C=CC1C(OC2OC(CO)C(O)C(O)C2O)OC=C(C(=O)OC)C1CC1CC(=O)CC(CC(=O)CCc2ccc(O)cc2)O1 (stereo unspecified) -1.69%
Cc1ccc(NC(=O)COc2ccc(/C=N\NC(=O)c3cccnc3)cc2)cc1C -0.199%
CSc1cccc(NC(=O)CN2C(=O)CCc3cc(S(=O)(=O)N4CCCCC4)ccc32)c1 -10.7%
Cc1cccc(NC(=O)/C(=C\c2ccco2)NC(=O)c2ccccc2)c1 0.753%
Cc1ccc(C(=O)N2CCc3cc(CNC(=O)c4ccc(Br)cc4)ccc32)cc1 -1.22%
O=C(CS(=O)(=O)c1cccc2nsnc12)N1CCN(c2cccc(Cl)c2)CC1 -19.8%
O=C(Nc1nc2c(s1)CCCC2)c1ccccc1F 3.06%
CCC(CC)c1nnc(NC(=O)/C=C/c2ccco2)s1 -1.2%
Fc1ccc(C(Nc2ccc(Cl)c(C(F)(F)F)c2)c2nnc(-c3ccccc3)o2)cc1 (stereo unspecified) 19.5%
O=C(NCc1ccccc1)c1ccc2c(c1)nc1n2CCCCC1 2.98%
CC1(C)Cc2c(C#N)c(SCc3nc4ccccc4[nH]3)nc(N3CCOCC3)c2CO1 22.2%
Cc1ccccc1CNC(=O)CCCn1nc(C)c2sc3ccccc3c2c1=O -3.26%
O=C(CCc1ccccc1)NCCc1cccs1 16.8%
O=C1N/C(=C/c2cccn2-c2ccccc2)C(=O)N1c1cccc(Cl)c1 16.2%
Nc1nc(NCC(=O)O)nc(N2CCCCCC2)c1[N+](=O)[O-] 13.4%
Fc1ccccc1Oc1ncnc2c1oc1ccccc12 10.3%
COc1ccc(NC(=O)NC(C)c2c(-n3cccc3)sc(C)c2C)cc1OC (stereo unspecified) -0.276%
O=C(O)c1cc(Cl)c(Cl)cc1C(=O)Nc1cccc2ncccc12 -0.55%
CCn1cc(C(=O)NCCc2ccccc2)c(=O)c2cc(S(=O)(=O)N3CCCCCC3)ccc21 13%

Potency, active:
O=C(O)CCC(=O)N(Cc1cccs1)Cc1cccs1 44.7 µM
CCCN1CCN(C(=O)Cn2ncc3ccccc32)CC1 12.6 µM
COc1ccc(OCc2nnc3n2N=C(c2ccccc2)C(CC(=O)O)S3)cc1 (stereo unspecified) 22.4 µM
COc1cccc(/C=N/NC(=O)c2[nH]nc3c2CCc2ccccc2-3)c1O 8.91 µM
Cc1ccc(-c2cc(C(=O)N/N=C/C=C/c3ccccc3)n[nH]2)o1 17.8 µM
O=C(COC(=O)c1ccc(F)cc1F)Nc1ncccn1 35.5 µM
COc1ccc(NC(=O)c2ccco2)cc1NC(=O)COc1ccc(C)c(C)c1 11.2 µM
Cc1cc(C(=O)N/N=C/c2ccc(O)c([N+](=O)[O-])c2)c(C)n1-c1ccc(F)cc1 20 µM
CC(/C=N/NC(=O)c1cc(-c2ccc3ccccc3c2)n[nH]1)=C\c1ccco1 12.6 µM
CCOC(=O)c1cc(Sc2ccccc2N)cc(C(=O)OCC)n1 25.1 µM
COc1ccc(S(=O)(=O)N(CCCN2CCCC2=O)Cc2cc3c(C)ccc(C)c3[nH]c2=O)cc1 89.1 µM
COc1ccccc1NC(=O)CN1C(=O)c2ccccc2Sc2ccc(C(=O)N3CCCC3)cc21 50.1 µM
COc1cc(/C=C2/SC(=S)N(Cc3ccccc3)C2=O)cc(OC)c1O 14.1 µM
O=C(c1cc2c(s1)CCC2)N1CCN(c2ccccc2)CC1 17.8 µM
Cc1ccccc1NC(=O)CN1C(=O)N/C(=C\c2cccn2-c2cccc(C(=O)O)c2)C1=O 2.24 µM
CC(C)c1ccc(NS(=O)(=O)c2ccc3[nH]cc(C(=O)NC4CCCC4)c(=O)c3c2)cc1 20 µM
Clc1ccc(CSc2nncn3c2cc2occc23)cc1 31.6 µM
CCc1nnc(NS(=O)(=O)c2ccc(NC(=S)NC(=O)/C=C/c3cccs3)cc2)s1 89.1 µM
COc1cccc2c(C)c(C(=O)O)[nH]c12 50.1 µM
